Measured values from PubChem BioAssay AID434989 (The Scripps Research Institute Molecular Screening Center, 2010).
Among all 330,000 compounds or so, about 1,400 (0.42%) were called active.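 The calls were made as follows: active = inhibition above its plate's threshold, mean inhibition of all tested compounds on the plate plus 3 SD (cut at about 37% in these data); inactive = the rest.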 The entries come from a sample that favours actives as a whole.

biological target: Orexin/Hypocretin receptor type 1 (Homo sapiens) (UniProt O43613); assay: blockers of orexin-A calcium signaling via HCRTR1 – fluorescence, CHO/OX1R cells, Fluo-8 calcium, primary screen (AID 434989); conditions: Fluo-8 calcium fluorescence, at 5 µM, stronger effect = higher value;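 also: 0% = orexin A challenge wells and 100% = SB-334867-A antagonist wells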
Sequence (O43613 whole entry, looked up): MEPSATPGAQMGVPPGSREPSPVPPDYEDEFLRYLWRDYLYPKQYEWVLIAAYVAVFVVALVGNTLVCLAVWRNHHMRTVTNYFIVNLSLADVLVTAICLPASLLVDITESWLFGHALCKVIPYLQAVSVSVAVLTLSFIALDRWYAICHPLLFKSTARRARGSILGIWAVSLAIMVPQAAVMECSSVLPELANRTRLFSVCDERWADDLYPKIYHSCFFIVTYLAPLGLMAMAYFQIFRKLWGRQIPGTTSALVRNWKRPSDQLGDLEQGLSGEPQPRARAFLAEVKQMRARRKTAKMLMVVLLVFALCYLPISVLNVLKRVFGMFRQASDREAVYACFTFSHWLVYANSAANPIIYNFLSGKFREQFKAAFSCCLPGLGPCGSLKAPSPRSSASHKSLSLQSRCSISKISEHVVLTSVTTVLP

Row | SMILES | inhibition
1 | Cc1noc(C)c1S(=O)(=O)N(C)C[C@H]1Oc2ccc(NC(=O)C3CCCCC3)cc2C(=O)N([C@H](C)CO)C[C@@H]1C | -7.01% (inactive)
2 | CC(=O)N1c2ccc(S(=O)(=O)N3CCCC(C(=O)Nc4cccc(Cl)c4)C3)cc2CC1C (stereo not drawn) | 0.09% (inactive)
3 | Cc1ccc(C(=O)NCCNC(=O)c2cnccn2)cc1 | -1.97% (inactive)
4 | O=C(N[C@H]1C/C=C\C(c2cccc(F)c2)N(Cc2ccccc2)C(=O)C1)OCC1c2ccccc2-c2ccccc21 (stereo partly drawn) | 4.42% (inactive)
5 | O=C1NC(Cc2ccc(O)cc2)c2nc3ccc(Cl)cc3c(=O)n2-c2ccccc21 (stereo not drawn) | -10% (inactive)
6 | O=C(Nc1cccc2cccnc12)c1cccc(N2C(=O)CCC2=O)c1 | 45.5% (active)
7 | Cc1cc(-c2ccc(C)c(S(=O)(=O)NCCCN(Cc3ccccc3)C(C)C)c2)on1 | -45.5% (inactive)
8 | O=C(NC(Cc1c[nH]c2ccccc12)C(=O)N/N=C/c1ccc(Br)cc1)c1cccs1 (stereo not drawn) | 52.5% (active)
9 | CSc1ccc(NC(=O)/C=C/C(=O)O)cc1 | -13% (inactive)
10 | Cc1onc(-c2c(F)cccc2Cl)c1C(=O)OCC(=O)N1C(C)CCCC1C (stereo not drawn) | -24.4% (inactive)
11 | CCNC(=O)N(CC)C[C@H]1N[C@@](CC)(C(=O)OC)[C@H]2C(=O)N(Cc3ccccc3)C(=O)[C@@H]12 | 4.29% (inactive)
12 | COc1cccc(C(=O)OCC(=O)c2[nH]c(C)c(C(C)=O)c2C)c1 | 11% (inactive)
13 | O=C(C[C@H]1C[C@H](C(=O)N2CCOCC2)[C@@]2(CCC3CCCC3)c3[nH]c4ccc(Cl)cc4c3CCN2C1=O)NCc1ccco1 | 21.8% (inactive)
14 | Cc1ccc(NC(=O)C2CCCN2S(=O)(=O)c2cccc3cccnc23)c(C)c1 (stereo not drawn) | -30.7% (inactive)
15 | c1ccc2c(c1)OCC(CNc1ncnc3nc[nH]c13)O2 (stereo not drawn) | 90.5% (active)
16 | C[C@H](CO)N1C[C@H](C)[C@@H](CN(C)S(=O)(=O)c2ccc(F)cc2)Oc2c(NC(=O)Nc3ccccc3)cccc2C1=O | -5.33% (inactive)
17 | COc1ccc(N2C(=O)c3cccc4cccc(c34)C2=O)nn1 | -17.9% (inactive)
18 | Cc1ccc([C@@H]2CC=C(C(=O)O)[C@H](c3cccc(Cl)c3)N2S(=O)(=O)c2ccc(C)cc2)cc1 | 10.8% (inactive)
19 | Cc1cccc(NS(=O)(=O)c2ccc(C)c(C(=O)NCc3cccnc3)c2)c1 | -9.11% (inactive)
20 | CN(C(=O)COC(=O)Cc1ccccc1[N+](=O)[O-])C1CCS(=O)(=O)C1 (stereo not drawn) | 1.38% (inactive)
21 | CCCC(=O)NC(Nc1ccccc1OC)C(Cl)(Cl)Cl (stereo not drawn) | -0.68% (inactive)

Row | SMILES | inhibition
22 | CC1CCN(c2oc(-c3ccccc3F)nc2C#N)CC1 | -6.67% (inactive)
23 | Cc1cc(-c2csc(N)n2)c(C)n1Cc1ccccc1 | -19.7% (inactive)
24 | CCC(C(=O)Nc1ccc(C(C)C)cc1)c1ccccc1 (stereo not drawn) | 62.9% (active)
25 | N#C/C(=C/c1ccc(N2CCCCC2)o1)C(=O)NCCc1c[nH]c2ccccc12 | 61.6% (active)
26 | Cc1ccccc1OCC(=O)Nc1ccc2c(c1)ncn2C | -11.8% (inactive)
27 | CN(C)c1ccc(/C=C2\NC(=S)N(Cc3ccccc3)C2=O)cc1 | 91.7% (active)
28 | CC(=O)c1c(C)[nH]c(C(=O)COC(=O)c2cccs2)c1C | -11.4% (inactive)
29 | Cn1c(N)c(C(=O)COC(=O)c2cccc(S(=O)(=O)N3CCOCC3)c2)c(=O)n(C)c1=O | -27.4% (inactive)
30 | COc1ccccc1CNC(=O)C1CCCN(S(=O)(=O)c2cccc3cccnc23)C1 (stereo not drawn) | 79.2% (active)
31 | COc1cc(/C=C/C(=O)OCC(=O)NC2CC2)cc(OC)c1OC | -7.25% (inactive)
32 | O=C(CSc1nnc(-c2ccncc2)o1)Nc1cccc(Cl)c1 | -0.1% (inactive)
33 | COc1cccc(NC(=O)NCc2ccc(F)cc2)c1 | -1.97% (inactive)
34 | Cn1nccc1C(=O)NC1CCCc2c1cnn2-c1ccccc1F (stereo not drawn) | 8.33% (inactive)
35 | O=C(CCNC(=O)c1ccccc1)Nc1nc2ccccc2s1 | -8.05% (inactive)
36 | COc1cc(/C=C2/SC(=S)N(Cc3ccccc3)C2=O)cc(OC)c1O | 31.2% (inactive)
37 | C=CCn1c(SCC(=O)Nc2nc3ccccc3s2)nnc1-c1ccccc1O | 68% (active)
38 | CCN(CC)S(=O)(=O)c1ccc(N(C)Cc2cccc(OC)c2OC)nc1 | 39% (active)
39 | COc1ccc(NC(=O)CNc2cc(S(=O)(=O)N3CCOCC3)ccc2N2CCOCC2)c(OC)c1 | -10.3% (inactive)
40 | COc1ccc(NC(=O)/C(Cl)=C(/Cl)S(=O)Cc2ccc(C)cc2)cn1 (stereo not drawn) | 47.5% (active)
41 | C[C@H](CO)N1C[C@H](C)[C@H](CN(C)CC2CC2)Oc2ccc(NC(=O)CCN3CCOCC3)cc2C1=O | 7.19% (inactive)
42 | CCOC(=O)C1CCCN(C(=O)CSc2nnc3nc(C)cc(C)n23)C1 (stereo not drawn) | -14.2% (inactive)

Row | SMILES | inhibition
43 | CCn1nnc2cc(C(=O)Nc3ccc(C(=O)OC(C)C)cc3)ccc21 | -14.8% (inactive)
44 | Cc1c(C(=O)Nc2cccc(S(=O)(=O)N3CCOCC3)c2)oc2ccccc12 | -3.24% (inactive)
45 | CCNC(=S)N1CCN(S(=O)(=O)c2ccc(Cl)s2)CC1 | -8.33% (inactive)
46 | O=C(O)CC1=C(Nc2ccccc2)C(=O)N(c2ccccc2)C1c1ccc(Cl)cc1 (stereo not drawn) | -21.1% (inactive)
47 | CCc1ccccc1OCC(=O)Nc1ccc(C)c(S(=O)(=O)N2CCCCCC2)c1 | 71.1% (active)
48 | COc1ccccc1/C=N/Nc1nc(C)c(C(C)=O)s1 | -4.69% (inactive)
49 | O=C(Cc1ccc(Cl)c(Cl)c1)Nc1ccc(SC(F)F)cc1 | -12.3% (inactive)
50 | CCOc1ccccc1Nc1nnc(SCC(=O)NCC2CCCO2)s1 (stereo not drawn) | -22.1% (inactive)
51 | COC(=O)c1ccc(/C=C/c2c(-c3ccc(OC)cc3)sc3ccccc23)cc1 | -6.38% (inactive)
52 | CCOc1ccccc1Nc1ccc2nonc2c1[N+](=O)[O-] | -9.48% (inactive)
53 | C/C(N)=C(/C#N)C(=O)COC(=O)c1cc(-c2ccc(C)cc2)nc2ccccc12 | 47.2% (active)
54 | O=C1N[C@H](Cc2c[nH]c3ccccc23)COC(=O)[C@H](Cc2ccc(F)cc2)C/C=C\C[C@H]1CC(=O)N(CCO)Cc1ccccc1 | -2.05% (inactive)
55 | Cc1ccc(S(=O)(=O)N2CCN(c3ncnc4ccccc34)CC2)cc1 | 38.9% (inactive)
56 | Cc1cccc(NC(=O)Nc2cccc(Oc3c(F)c(F)c(F)c(F)c3F)c2)c1 | 50.4% (active)
57 | O=c1c2ccccc2nc2n1C(CSCc1ccccc1)CS2 (stereo not drawn) | -3.31% (inactive)
58 | N#C/C(=C1/CCCN1)c1ccccn1 | -3.72% (inactive)
59 | O=[N+]([O-])c1c(NCCO)cc(Sc2nc3ccccc3s2)c2nonc12 | 59.3% (active)
60 | Cc1ccccc1NC(=S)NC(=O)Cc1ccc(Cl)cc1 | 17.1% (inactive)
61 | COC(=O)[C@@]1(C)[C@H]2C(=O)N(Cc3ccccc3)C(=O)[C@H]2[C@H]2CN=C(SCC3CC3)N21 | -26.2% (inactive)
62 | COc1ccc(N2CCN(C(CNS(=O)(=O)c3ccc(C)cc3)c3ccccc3)CC2)cc1 (stereo not drawn) | -26.8% (inactive)
63 | FC(F)(F)C1CCCN(c2nsc3ccccc23)C1 (stereo not drawn) | 46.1% (active)

Row | SMILES | inhibition
64 | Cc1cc(N2CCCC2)ccc1NC(=O)COc1ccc(Cl)cc1 | 23.4% (inactive)
65 | O=C(NCCc1ccco1)c1ccc(OCc2cn3ccccc3n2)cc1 | -20.6% (inactive)
66 | CCCCn1c(N)c(N(CCOC)C(=O)c2cccc(OCc3ccccc3)c2)c(=O)[nH]c1=O | -25.9% (inactive)
67 | CCn1c(=S)[nH]c2cc(S(=O)(=O)N3CCOCC3)ccc21 | -24.1% (inactive)
68 | COc1ccc(NS(=O)(=O)c2ccc(C(=O)Nc3c(C)n(C)n(-c4ccccc4)c3=O)cc2)cc1 | 1.25% (inactive)
69 | CC1(C)C=Cc2c(ccc3c2OC[C@@H](c2ccc(O)cc2O)C3)O1 | 47.2% (active)
70 | CN(C)C(=O)CCc1ccc2c3c([nH]c2c1)[C@]1(C)[C@@H](C(=O)N2CCCCC2)C[C@H](CC(=O)NCCC2=CCCCC2)C(=O)N1CC3 | -30.3% (inactive)
71 | COc1ccc(CNC(=O)C[C@H]2C[C@H](C(=O)N3CCOCC3)[C@@]3(CCC4CCCC4)c4[nH]c5ccc(Cl)cc5c4CCN3C2=O)cc1OC | 19.8% (inactive)
72 | O=C(NNS(=O)(=O)c1c(F)cc(F)c(Cl)c1F)C12CC3CC(CC(C3)C1)C2 | 4.78% (inactive)
73 | COc1ccc(NC(=O)C2CCCN(S(=O)(=O)c3cccc4cccnc34)C2)cc1OC (stereo not drawn) | -27.1% (inactive)
74 | O=C1CSc2ccc(C(=O)NCc3ccccn3)cc2N1 | 7.19% (inactive)
75 | O=C(Nc1ccc(C2CC2(Cl)Cl)cc1)c1cccc([N+](=O)[O-])c1 (stereo not drawn) | 45.8% (active)
76 | Cc1ccc(S(=O)(=O)N2[C@@H](c3cccc4ccccc34)C(C(=O)O)=C[C@H]2C(C)(C)C)cc1 | -3.21% (inactive)
77 | O=C1[C@@H](c2ccccc2)[C@@H](c2ccccc2)N1c1cccnc1 | 42.8% (inactive)
78 | CN(C)S(=O)(=O)c1ccc(N2CCCC2=O)c([N+](=O)[O-])c1 | -12.1% (inactive)
79 | Cc1cc(C(=O)NC2CCCc3c2cnn3-c2cccc(C)c2C)c(C)o1 (stereo not drawn) | 26.6% (inactive)
80 | CC(C)N(C(=O)[C@H]1C[C@H](CC(=O)NCCC2=CCCCC2)C(=O)N2CCc3c([nH]c4cc(CCC(=O)N(C)C)ccc34)[C@]12C)C(C)C | -35.9% (inactive)
81 | C=CC[C@@H](CC(=O)NCCO)C(=O)N[C@H](C)COC(=O)[C@@H](CC=C)CC(=O)OC(C)(C)C | 1.19% (inactive)
82 | COc1ccc2sc(-c3ccc(N(C)C)cc3)c(-c3ccc4cc[nH]c4c3)c2c1 | 1.84% (inactive)
83 | CC(Sc1nncn1C)C(=O)NCCC1=CCCCC1 (stereo not drawn) | -6.11% (inactive)
